# According to the supplement of paper PMC9254222:
# Whole data set: some 1,100 compounds, median “Renilla luciferase signal (cell health) relative to plate median” near 0.97, cut for the highest 2% near 1.6. The sample as a whole holds a higher share of the highest values than the screen did.
# Test system: HEK293T (UBE3A T485A transfected, BAR Wnt reporter)
# Assay: Renilla luciferase signal (cell health) relative to plate median (fold (linear ratio)); higher = higher Renilla signal
# Conditions: 24 h
# Summary of the method: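 Chemicals at 0.01–100 uM were left on transfected HEK293T cells for 24 h, after a four-hour wait following transfection. The cells held a BAR firefly luciferase Wnt reporter, TK-Renilla and an expression plasmid. Wnt activity, as the firefly/Renilla ratio from a Dual-Glo luciferase readout, and cell health, as raw Renilla, were median-centred within each plate. Results average four biological replicates.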
SMILES,Renilla luciferase signal (concentration: 0.1 uM),Renilla luciferase signal (concentration: 1 uM),Renilla luciferase signal (concentration: 10 uM),Renilla luciferase signal (concentration: 100 uM),Renilla luciferase signal (concentration: 0.01 uM)
"Cc1ccc(C)c(O)c1C [2,3,6-Trimethylphenol]",0.934,0.808,0.965,1.14,–
O=C(O)Cc1cc(I)c(Oc2ccc(O)c(I)c2)c(I)c1 [Tiratricol],0.92,1.07,0.852,0.382,–
CC(=O)OC1C(=O)C2(C)C(O)CC3OCC3(OC(C)=O)C2C(OC(=O)c2ccccc2)C2(O)CC(OC(=O)C(O)C(NC(=O)c3ccccc3)c3ccccc3)C(C)=C1C2(C)C (stereo not drawn) [Taxol],0.104,0.111,0.131,0.0793,0.147
CC(=O)Nc1ccc(O)cc1 [Acetaminophen],0.68,0.735,0.812,1.3,–
CC[C@H](C)C(=O)O[C@H]1C[C@H](O)C=C2C=C[C@H](C)[C@H](CC[C@@H](O)C[C@@H](O)CC(=O)[O-])[C@H]21.[Na+] [Pravastatin sodium],1.01,0.866,1.1,1.15,–
C=CCc1ccc(OC)c(OC)c1 [Methyleugenol],0.897,0.832,0.797,0.924,–
COc1ccc(-c2ccc(=N)n(CCCC(=O)O)n2)cc1,0.914,0.864,0.935,1.38,0.946
CSC(=O)c1cccc2nnsc12 [Acibenzolar-S-methyl],1.18,1.05,1.07,1.8,0.985
CNCc1cc(F)ccc1Oc1ccc(Cl)c(Cl)c1,0.817,0.874,0.723,0.0625,–
CCN(CC)CCOc1ccc(C(=C(Cl)c2ccccc2)c2ccccc2)cc1.O=C(O)CC(O)(CC(=O)O)C(=O)O [Clomiphene citrate (1:1)],0.837,0.85,0.818,1.02,–
C=CCOC(Cn1ccnc1)c1ccc(Cl)cc1Cl (stereo not drawn) [Imazalil],0.885,0.939,0.777,0.0667,0.797
Cc1c(C)c2c(c(C)c1O)CCC(C)(CCCC(C)CCCC(C)CCCC(C)C)O2 (stereo not drawn) [Vitamin E (alpha-tocopherol)],1.02,0.963,1.28,1.99,1.15
Cc1cc(NC(=O)C(=O)O)cc(C)c1Oc1ccc(O)c2c1CCC2,1.12,1.12,0.767,1.03,–
CCCCN1C(=O)[C@@H]([C@H](O)C2CCCCC2)NC(=O)C12CCN(Cc1ccc(Oc3ccc(C(=O)O)cc3)cc1)CC2.Cl [Aplaviroc hydrochloride],0.995,1.01,1.04,2.23,–
O=C1CCC(N2C(=O)c3ccccc3C2=O)C(=O)N1 (stereo not drawn) [Thalidomide],0.78,0.818,0.85,0.675,–
O=c1ccc2ccccc2o1 [Coumarin],1.21,1.07,1.11,1.15,–
COc1cc(C(C)C)c2c(c1)S(=O)(=O)N(COc1cc(=O)n3cccc(OCCN4CCCCC4)c3n1)C2=O,1.26,1.3,1.21,0.497,–
"Nc1cccc2c(N)cccc12 [1,5-Naphthalenediamine]",0.805,0.822,0.856,0.73,–
O=c1c(-c2ccc(O)cc2)coc2cc(O)cc(O)c12 [Genistein],0.604,0.77,0.58,1.01,0.617

SMILES,Renilla luciferase signal (concentration: 0.1 uM),Renilla luciferase signal (concentration: 1 uM),Renilla luciferase signal (concentration: 10 uM),Renilla luciferase signal (concentration: 100 uM),Renilla luciferase signal (concentration: 0.01 uM)
CC1(C)CC(N=C=O)CC(C)(CN=C=O)C1 (stereo not given) [Isophorone diisocyanate],0.927,0.855,0.865,0.953,–
CCN(CC)C(=O)c1cc(S(=O)(=O)Cc2ccccc2)c(N2CCC(c3ccccc3)CC2)cc1N(CC)CCN(C)C.O=C(O)C(F)(F)F [HMR1171 trifluoroacetate (1:1)],0.802,0.767,0.648,0.249,–
CN(C)CCOC(c1ccccc1)c1ccccc1.Cl [Diphenhydramine hydrochloride],0.825,0.842,0.836,0.491,–
"Cc1ccc(C)c(O)c1 [2,5-Dimethylphenol]",1.01,0.973,1.14,1.28,–
CCOC(=O)C(C)(C)Oc1ccc(Cl)cc1 [Clofibrate],0.962,1.02,1.17,1.38,–
O=C(O)Cc1cc(I)c(Oc2cc(I)c(O)c(I)c2)c(I)c1 [Tetrac],1.07,1.06,1.11,1.28,–
Cc1oc(-c2ccccc2)nc1CCOc1cccc2c1ccn2CCC(=O)O,0.873,0.846,0.748,0.478,–
O=[N+]([O-])c1ccc(O)cc1 [4-Nitrophenol],0.863,0.956,0.876,0.736,–
Nc1ccc(S(=O)(=O)c2ccc(N)cc2)cc1 [Dapsone],1.03,1.07,1.2,1.03,–
Cc1ncc(CO)c(CO)c1O [Pyridoxine],0.951,0.873,1,1.14,–
Cn1cnc2c1c(=O)[nH]c(=O)n2C [Theobromine],0.97,0.856,1.15,1.22,–
C#C[C@]1(O)CC[C@H]2[C@@H]3CCC4=CC(=O)CC[C@@H]4[C@H]3CC[C@@]21C [Norethindrone],0.942,0.982,0.94,0.294,–
CCNc1cccc(C)c1 [N-Ethyl-3-methylaniline],1.02,0.916,0.98,0.872,–
"CC(C)c1cccc(C(C)C)c1 [1,3-Diisopropylbenzene]",1.12,1.28,1.17,1.7,–
CN(C)C(=O)C1(N2CCCCC2)CCN(CC[C@@]2(c3ccc(Cl)c(Cl)c3)CN(C(=O)c3ccccc3)CCO2)CC1,0.903,0.888,0.664,0.0169,–
CO[C@@H]1COCC[C@@H]1[NH2+][C@@H]1CC[C@@](C(=O)N2CCc3ncc(C(F)(F)F)cc3C2)(C(C)C)C1.O=C([O-])CCC(=O)O,0.901,1.1,0.9,1.08,–
Cc1cccc(Nc2cc(Cl)nc(SCC(=O)O)n2)c1C [Pirinixic acid],0.799,0.871,0.861,1.71,–
CCCCOC(=O)C(C)Oc1ccc(Oc2ccc(C(F)(F)F)cn2)cc1 (stereo not drawn) [Fluazifop-butyl],0.837,1.04,0.984,1.81,1.02
